In PubChem BioAssay (NCATS):
Inconclusive results are not listed. The source made the active and inactive calls. Unless noted, calls follow the shape of the dose curve; as a rule, active = well fitted curve in the direction sought with a large enough effect; inconclusive = small, poorly fitted or top-dose-only effect, or another doubt; inactive = no such curve, though single readings can be large; an effect the other way counts as inactive or inconclusive.

Assays:
[1] = S16 Schwann cell PMP22 intronic element beta-lactamase assay (AID 624044; calls by dose curve;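 also: 0% = DMSO and -100% = potassium clavulanate positive control; nearly all actives have a fitted effect of over 15% in size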)
Summary of the method: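 Beta-lactamase reporter under a PMP22 intronic regulatory element in stable S16 rat Schwann cells; 24 h compound exposure. 460 nm blue signal normalized between DMSO (0%) and potassium clavulanate, with 535 nm FRET tracking viability; curves classed by r2 and response.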

[2] = qHTS profiling of the MIPE4 collection as inhibitors of Plasmodium falciparum (DD2) proliferation (AID 743345; call rule not given here); conditions: P. falciparum Dd2 in erythrocytes, SYBR Green DNA, 72 h; at 28.5 µM (top of the series)
Summary of the method: (§1)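 Parasite DNA was quantified by SYBR Green I fluorescence (ex 485, em 535 nm) after overnight lysis in saponin/Triton buffer at room temperature. Cultures at 0.3% parasitemia and 2.5% hematocrit were first exposed to compound for 72 h at 37 C; signals were normalised to artemisinin (0.29 uM) and vehicle wells.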

[3] = Cytotoxicity counterscreen for NFkB agonists and antagonists (AID 624476);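 also: cells exposed to compound for 48 hours; % is scaled to controls: 0 for no effect and ±100 for the full control effect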
[4] = qHTS Assay for Identification of Small Molecule Agonists for NFkB Signaling Pathway. (AID 624478);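 also: compounds tested together with TNF alpha at its EC50 of 10 pM; 0% is about no effect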
Summary of the method: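 Compounds were added with 10 pM TNF alpha (EC50 level) to ME-180 NFkB-bla cells in low-serum Opti-MEM and incubated 5 hrs at 37 C. Beta-lactamase FRET read-out used 405 nm excitation and 460 and 530 nm emission.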

[5] = qHTS Assay for Identification of Small Molecule Antagonists for NFkB Signaling Pathway. (AID 624479; calls by dose curve;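 also: pathway stimulated with TNF alpha; % is scaled to controls: 0 for no effect and ±100 for the full control effect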)
[6] = Cell Proliferation Assay against the TMD8 Cell Line (AID 651645); conditions: TMD8 DLBCL cell line proliferation/viability; at 46.1 µM (top of the series);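 also: cells exposed to compound for 48 h before reading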
Summary of the method: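 TMD8 cells, 500/well in RPMI with 5% FBS, dosed immediately and grown 48 h at 37 C, 5% CO2. CellTiter-Glo luminescence normalised to DMSO 100% and 9.2 uM bortezomib (final) 0%.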

[7] = Cell Proliferation Assay against the HBL1 Cell Line (AID 651646); conditions: HBL1 DLBCL cells; at 46.1 µM (top of the series);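 also: cells exposed to compound for 48 h before reading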
Summary of the method: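 After a 48 h incubation of 500 HBL1 cells/well in phenol red-free RPMI plus 5% FBS, relative luciferase units from CellTiter-Glo gave percent activity against DMSO and 9.2 uM bortezomib (final) controls.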

[8] = Cell Proliferation Assay against the TMD8 Cell Line (Caspase readout at 16 hrs) (AID 651712); conditions: TMD8 lymphoma cells, caspase activation luminescence; also: potency is read from the fitted curve at half-maximal effect
Summary of the method: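 16 h, 37 °C, TMD8 (500 cells/well), RPMI/5% FBS no phenol red; Caspase-Glo 3/7, 15 min RT, luminescence; %act: DMSO 0, bortezomib 9.2 uM final 100.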

[9] = Cell Proliferation Assay against the TMD8 Cell Line (Caspase readout at 8 hrs) (AID 651713); conditions: TMD8 lymphoma cells, caspase activation luminescence; also: potency is read from the fitted curve at half-maximal effect
Summary of the method: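 Apoptosis read-out: Caspase-Glo luminescence after 8 h compound exposure of TMD8 lymphoma cells at 37C, 5% CO2. Signals were normalized as percent activity between DMSO and bortezomib (9.2 uM final) controls.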

[10] = qHTS profiling for inhibitors of Plasmodium falciparum (3D7) proliferation (AID 743322);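 also: infected erythrocytes exposed to compound for 72 h before lysis; 100% = DMSO vehicle wells and 0% = 0.29 µM artemisinin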; conditions: P. falciparum 3D7 proliferation; at 28.7 µM (top of the series)
Summary of the method: as §1

[11] = qHTS profiling for inhibitors of Plasmodium falciparum (DD2) proliferation (AID 743323; call rule not given here); conditions: lower = more inhibition; at 28.7 µM (top of the series)
Summary of the method: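 SYBR Green fluorescence (ex 485, em 535 nm) of lysed cultures gives parasite DNA content; wells normalized to artemisinin (0.29 uM) and DMSO controls. Infected red cells: 0.3% parasitemia, 2.5% hematocrit, 72 h, 37 C.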

[12] = target: Tyrosyl-DNA phosphodiesterase 1 (Homo sapiens) (UniProt Q9NUW8); assay: Confirmation Assay for Inhibitors of Tyrosyl-DNA Phosphodiesterase (TDP1) (AID 489007); conditions: recombinant human TDP1 enzymatic activity, dose-response; also: potency is read from the fitted curve at half-maximal effect; nearly all actives have a fitted effect of over 40% in size
Summary of the method: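 AlphaScreen assay of tyrosine-FITC cleavage from a biotinylated DNA substrate (15 nM) by E. coli-expressed human Tdp1 (1 nM). Sequence: compound preincubation 15 min, reaction 5 min, bead detection 10 min, all at room temperature. No-enzyme wells give maximum signal.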

Tyrosyl-DNA phosphodiesterase 1 (Homo sapiens), sequence (Q9NUW8 whole entry, looked up): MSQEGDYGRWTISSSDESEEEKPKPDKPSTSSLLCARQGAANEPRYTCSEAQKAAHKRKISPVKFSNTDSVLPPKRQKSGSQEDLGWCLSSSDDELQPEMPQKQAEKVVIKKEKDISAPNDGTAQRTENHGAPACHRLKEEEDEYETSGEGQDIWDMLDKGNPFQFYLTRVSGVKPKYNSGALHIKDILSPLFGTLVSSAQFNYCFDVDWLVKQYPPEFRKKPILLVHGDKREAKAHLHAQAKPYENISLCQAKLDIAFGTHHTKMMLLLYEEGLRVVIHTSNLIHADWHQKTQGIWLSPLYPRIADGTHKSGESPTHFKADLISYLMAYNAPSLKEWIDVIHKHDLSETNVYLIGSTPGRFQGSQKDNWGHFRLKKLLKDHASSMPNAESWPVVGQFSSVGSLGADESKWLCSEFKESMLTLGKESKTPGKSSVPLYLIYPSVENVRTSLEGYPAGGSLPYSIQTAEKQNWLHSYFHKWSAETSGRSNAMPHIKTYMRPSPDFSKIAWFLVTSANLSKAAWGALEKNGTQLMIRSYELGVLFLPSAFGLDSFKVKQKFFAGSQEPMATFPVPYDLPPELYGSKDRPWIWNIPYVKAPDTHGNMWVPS

## CC(=O)[C@H]1CC[C@H]2C3CC=C4C[C@@H](O)CC[C@]4(C)C3CC[C@]12C (some centres not stated)
[1]
  Potency: inactive

## C[C@H](CCC(=O)O)[C@H]1CCC2C3CC[C@@H]4C[C@H](O)CC[C@]4(C)C3CC[C@@]21C (some centres not stated)
[2]
  parasite growth remaining, % of DMSO control (lower = more inhibition): 97.2%

## CC#C[C@]1(O)CC[C@H]2[C@@H]3CCC4=CC(=O)CCC4=C3[C@H](c3ccc(N(C)C)cc3)C[C@@]21C
[3]
  outcome: inactive
[4]
  outcome: inactive
[5]
  outcome: inactive
[6]
  viability (% of control): 2.64%
[7]
  viability, percent of control: 10.1%
[8]
  Potency: 26.4 µM (active)
[9]
  Potency: 23.5 µM (active)
[10]
  remaining parasite growth % (stronger effect = lower value): 20.9%
[11]
  activity, percent of control: 17.2%

## Cc1nc(N=Nc2cc(S(=O)(=O)O)ccc2S(=O)(=O)O)c(COP(=O)(O)O)c(C=O)c1O
[12]
  Potency: 1 µM (active)
